From PubChem BioAssay
Most compounds without a hit are left out; they make up all but 1.1% or so of the library.
NPR2 activator = GC-B (human) receptor activation; P20594; HEK293-GC-B cells, CNP EC30, cGMP TR-FRET; 0% at EC30 CNP, 100% saturating CNP; activation, % at 10 µM; 0.11% of 370,000 active;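 active = activation at 10 µM reaching about 35% in either raw or pattern-adjusted values, limit read from the data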
aDG glyco act = alpha-DG glycosylation activation; Pro5-aDG cells, alpha-DG glycosylation AlphaScreen (IIH6); 0% Pro5, 100% B10-LARGE cell signal; activation, % at 10 µM; 0.22% of 360,000 active; AID 624168;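 active = activation of at least 8% versus controls, or a plate z-score of at least 8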;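 note: Pro5 are CHO cells carrying HIG-tagged alpha-DG that lacks glycosylation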
FAS-TE inh = blocks the thioesterase domain of human fatty acid synthase; inhibition, % at 15 µM; 0.67% of 360,000 active; recombinant FAS-TE, OMFH fluorogenic substrate, fluorescence endpoint; P49327;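 active = compounds whose normalised, plate-corrected inhibition of enzyme fluorescence in the single-dose primary screen is 50% or more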;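 note: 0% = DMSO with enzyme and 100% = substrate without enzyme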
GC-A act = GC-A (human) enzyme activation. AID 1671463. 0.14% of 370,000 active. HEK293 GC-A cells, cGMP TR-FRET, EC30 ANP; 0% at EC30 ANP, 100% saturating ANP. P16066. activation, % at 10 µM; in the data active = activation above about 40%
Target sequence (P16066 whole entry, looked up): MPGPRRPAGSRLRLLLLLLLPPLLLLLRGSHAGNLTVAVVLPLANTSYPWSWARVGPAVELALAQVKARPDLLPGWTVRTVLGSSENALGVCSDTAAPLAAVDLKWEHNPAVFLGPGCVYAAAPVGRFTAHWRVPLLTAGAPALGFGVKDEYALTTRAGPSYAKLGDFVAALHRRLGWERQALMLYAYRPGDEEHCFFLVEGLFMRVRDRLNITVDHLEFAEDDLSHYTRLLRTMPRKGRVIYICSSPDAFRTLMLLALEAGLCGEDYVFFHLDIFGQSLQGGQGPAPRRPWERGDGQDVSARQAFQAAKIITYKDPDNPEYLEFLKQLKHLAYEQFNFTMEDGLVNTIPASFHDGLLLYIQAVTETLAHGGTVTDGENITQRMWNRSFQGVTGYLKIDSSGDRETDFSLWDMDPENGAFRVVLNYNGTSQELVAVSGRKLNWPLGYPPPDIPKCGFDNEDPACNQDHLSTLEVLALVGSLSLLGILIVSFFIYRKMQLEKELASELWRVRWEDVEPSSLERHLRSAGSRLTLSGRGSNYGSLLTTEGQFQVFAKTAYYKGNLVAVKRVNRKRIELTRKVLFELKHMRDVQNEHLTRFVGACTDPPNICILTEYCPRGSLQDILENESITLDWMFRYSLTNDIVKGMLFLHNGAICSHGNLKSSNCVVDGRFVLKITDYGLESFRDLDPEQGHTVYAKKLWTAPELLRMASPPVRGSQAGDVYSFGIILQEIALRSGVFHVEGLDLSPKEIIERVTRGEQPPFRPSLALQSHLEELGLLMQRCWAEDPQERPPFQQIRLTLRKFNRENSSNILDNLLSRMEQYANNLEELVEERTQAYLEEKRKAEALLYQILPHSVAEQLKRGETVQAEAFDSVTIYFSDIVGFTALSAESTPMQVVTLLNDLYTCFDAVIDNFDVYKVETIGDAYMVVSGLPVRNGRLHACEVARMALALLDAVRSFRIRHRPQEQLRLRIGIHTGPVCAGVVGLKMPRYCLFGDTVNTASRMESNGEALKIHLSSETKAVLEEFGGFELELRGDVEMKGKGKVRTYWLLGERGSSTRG
* = called active by the depositor; / = no result shown.

SMILES | NPR2 activator | aDG glyco act | FAS-TE inh | GC-A act
CC1C(=O)N(Cc2cn(CCC3OCCCO3)nn2)CCS(=O)(=O)N1Cc1ccc(-c2ccc(Cl)cc2)cc1 (stereo not drawn) | -4 | 1 | 16 | 50*
C=CCn1c(C)cc(C(=O)Cn2ncc(Cl)c(Cl)c2=O)c1C | 49* | 0 | 6 | 38
NC(=O)CCCn1c(C(=O)c2cc(Cl)c(N)c(Cl)c2)c2ccc([N+](=O)[O-])cc2[n+]1[O-] | 58* | 0 | -7 | -6
CCOc1cc(/C=C2/C(=O)ON=C2C)ccc1OCc1ccc(F)cc1 | 35* | 1 | 1 | 42*
CCOc1cc(CNCCc2ccc(S(N)(=O)=O)cc2)ccc1OCc1ccccc1 | -7 | 5.7* | -4 | -6
COc1cccc(CN(C)C(=O)c2cc(COc3ccc4ncccc4c3)on2)c1 | -7 | 13* | 9 | -2
C[C@]12C(=O)N(c3cccc(Cl)c3)C(=O)N1[C@H]1c3ccccc3OC[C@@H]1[C@H]2c1ccccc1 | / | 0 | 76* | /
O=C(NCC1CCCO1)c1ccccc1 (stereo not drawn) | -2 | 0 | -10 | -1
COc1cccc(CNc2ncnc3ccc(-c4c(C)noc4C)cc23)c1 | 56* | 0 | 14 | 51*
CC(=O)c1ccc(S(=O)(=O)N2CCN(CC(=O)NC(=O)NC3CCCCC3)CC2)cc1 | 0 | 0 | -1 | 0
OC(c1ccccc1)(c1ccccc1)C1CCN(CCCNc2cccc(Br)c2)CC1 | -14 | / | / | -21
CC(=O)O[C@@H]1C=C[C@@H](C#Cc2ccc(C(C)(C)C)cc2)O[C@@H]1COC(=O)NC(C)C | 8 | / | / | 9
O=C(CSc1nn(-c2ccccc2)c(=S)s1)Nn1cnnc1 | 8 | 0 | -11 | -4
CC(C)Cc1nc(N2CCN(C(=O)c3ccco3)CC2)c(C#N)c2c1CCCC2 | 119* | 0 | 12 | -2
Cc1ccc(C(=O)N2CCC(Oc3cccnc3)CC2)cc1 | 2 | / | / | 4
Cc1cnc(NC(=O)CCNC(=O)c2ccc([N+](=O)[O-])cc2)s1 | -5 | 0 | 19 | -2
CCNS(=O)(=O)c1ccc(NC(=O)c2cccnc2)cc1 | -3 | 17* | -3 | 0
NC(=O)C1(Nc2ccc(-c3ccc(Cl)cc3)cc2)CCCC1 | -9 | 0 | 6 | 58*
COc1ccc(N(CC(=O)Nc2ccc(C)cc2)S(=O)(=O)c2c(C)noc2C)cc1 | 0 | 1 | 15 | -3
Cc1cccc(C(=O)Nc2nc3ncccn3c2-c2ccc(C(F)(F)F)cc2)c1 | 5 | / | / | -4
COc1ccc(S(=O)(=O)N(CCC(=O)O)Cc2ccccc2)cc1 | -3 | 0 | -6 | 4
CN1CCN(c2ccc3c(c2)Oc2ccccc2CN(Cc2cn(Cc4ccc(C(F)(F)F)cc4)nn2)S3(=O)=O)CC1 | 2 | / | / | -3
Cc1ccc(/C=C2/NC(=O)N(Cc3ccc(Br)cc3)C2=O)o1 | 49* | 0 | -1 | 3
COc1ccc(OCCNc2cc(N3CCCCC3)ccc2[N+](=O)[O-])cc1 | 0 | 0 | 30 | 4
Cc1ccc(S(=O)(=O)N(C)[C@H]2C[C@H]3c4cc(N5CCOCC5)ccc4CCN3C[C@H]2[C@H](C)O)cc1 | -1 | / | / | 1
SMILES | NPR2 activator | aDG glyco act | FAS-TE inh | GC-A act
CCn1cnc2c1c(=O)n(Cc1cccc([N+](=O)[O-])c1)c(=O)n2Cc1ccccc1 | 41* | 0 | 21 | 3
CC(=O)c1c(C)[nH]c(C(=O)OCc2ccccc2)c1C | 2 | 2 | 1 | 5
O=C1OCCN1C(=O)[C@H]1[C@H](c2ccc([N+](=O)[O-])cc2)C(c2cccc(Cl)c2)=NN1c1ccccc1 | -1 | 0 | 89* | -2
Cc1nc(C)c(C(=O)N2CCCC(C(=O)c3ccc4ccccc4c3)C2)s1 (stereo not drawn) | 7 | 0 | -7 | 3
O=C(Oc1ccc(N(Cc2cccs2)C2=NS(=O)(=O)c3ccccc32)cc1)c1ccc(Cl)cc1 | 2 | 0 | 29 | -3
CC(C)(C)C(=O)Cn1ncc(N2CCCC2)c(Br)c1=O | 1 | 0 | -8 | 1
C[C@H](CO)N1C[C@H](C)[C@@H](CN(C)C(=O)Nc2ccc(C(F)(F)F)cc2)Oc2c(NC(=O)Nc3ccc(C(F)(F)F)cc3)cccc2C1=O | -1 | 1 | 79* | -6
CN(CC(=O)Nc1cccc(S(=O)(=O)NC2=NCCCCC2)c1)Cc1ccc(C(C)(C)C)cc1 | 2 | 2 | 66* | -1
Cc1cccnc1CN1CCN(C(=O)CCc2nnc(CCc3ccccc3)o2)CC1 | -3 | 0 | 2 | -2
CC(=O)c1sc(C(C)(C)C)cc1NC(=O)c1ccccc1C(=O)O | 26 | 0 | 2 | 47*
COc1ccc(NC(=S)Nc2ccc3nsnc3c2)cc1 | -5 | 7.8* | 1 | 1
CCc1ccc([C@H]2[C@@H]3C(=O)C[C@@H]4C(=O)N(C)C(=O)[C@@H]4[C@@H]3CN2S(=O)(=O)c2ccc(C)cc2)cc1 | -3 | 0 | 10 | -2
Cn1c(=S)c2[nH]c(SCCC(C)(C)C)nc2n(C)c1=O | 50* | 0 | -1 | 44*
CC1CN(c2ccc([N+](=O)[O-])c(NCCOc3ccccc3)c2)CCN1 (stereo not drawn) | 22 | 1 | 7 | 44*
C[C@H](O)Cc1cn(-c2cc3cc(C#Cc4ccsc4)ccc3oc2=O)nn1 | 0 | 0 | -9 | 47*
Nc1c(C(=O)NCc2ccccc2)sc2nc(N3CCOCC3)c3c(c12)CCCC3 | 36* | 0 | 19 | 43*
CCN(CC)c1ccc(C(=C2C=CC(=[N+](CC)CC)C=C2)c2ccc(N(CC)CC)cc2)cc1 | -66 | -2 | 26 | -251
O=[N+]([O-])c1ccc(N=NNc2ccccc2)cc1 | / | 0 | 16 | /
NC(=O)c1ncn([C@@H]2O[C@H](C(=O)N3CCCN(Cc4ccccc4F)CC3)[C@@H](O)[C@H]2O)n1 | 2 | / | / | 6
COc1ccccc1[C@@H]1C(c2ccc(F)cc2)=NN(c2ccccc2)[C@H]1C(=O)N1CCOC1=O | -11 | 0 | 84* | -11
C[C@H]1COc2c3ccccc3nn21 | 2 | / | / | 2
CCN(CC)CCNC(=O)c1cc(-c2cccnc2)nc2ccc(S(=O)(=O)N3CCC(C)CC3)cc12 | -3 | 0 | 3 | 0
COc1ccc(N2CCN(c3ncnc4c3[nH]c3ccccc34)CC2)cc1 | 4 | 6.2* | 2 | -2
CCN1C(=O)CS/C1=N\S(=O)(=O)c1ccc(Cl)cc1 | -6 | 0 | -2 | 1
Cc1ccc(OC(=O)c2sc(Cl)nc2C)cc1C | 6 | 0 | 8 | 71*
CCOc1cc(/C=C2/C(=O)ON=C2C)ccc1OCc1ccccc1F | 40* | 0 | -11 | 43*
